Screening results as filed in PubChem BioAssay.
This excerpt belongs to a sample that is enriched for hits.
PLAP activator: human PLAP activation. P05187. 1.2% of 96,000 active. AID 696. activation fold at 20 µM. purified PLAP enzyme, luminescent substrate read-out; active compounds read high; in the data active = activation fold above about 2
Target sequence (P05187 whole entry, looked up): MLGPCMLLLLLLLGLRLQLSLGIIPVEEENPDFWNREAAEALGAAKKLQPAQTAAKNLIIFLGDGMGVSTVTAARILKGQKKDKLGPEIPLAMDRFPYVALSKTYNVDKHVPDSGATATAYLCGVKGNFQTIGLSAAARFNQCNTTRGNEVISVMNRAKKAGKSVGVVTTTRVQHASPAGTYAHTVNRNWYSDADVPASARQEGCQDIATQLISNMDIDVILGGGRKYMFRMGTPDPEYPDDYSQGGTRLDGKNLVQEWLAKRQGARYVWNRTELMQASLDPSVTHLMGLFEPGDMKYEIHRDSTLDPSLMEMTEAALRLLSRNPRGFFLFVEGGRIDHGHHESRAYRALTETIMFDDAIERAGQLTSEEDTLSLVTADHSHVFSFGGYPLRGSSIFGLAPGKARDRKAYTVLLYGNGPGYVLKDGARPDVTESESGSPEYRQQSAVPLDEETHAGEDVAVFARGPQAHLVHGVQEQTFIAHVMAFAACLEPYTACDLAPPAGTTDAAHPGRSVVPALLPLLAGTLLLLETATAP
Ec RNAP inh: Escherichia coli RNA polymerase inhibition; 0.2% of 62,000 active; inhibition, %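 (tested at 10 µM)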; P0A8V2; E. coli RNA polymerase, fluorescence transcription assay; in the data active = inhibition above about 20%
TNAP act DEA: human TNAP activation, intermediate phosphate acceptor. purified TNAP, CDP-star luminescence, 100 mM DEA, 30 min; active compounds read high; scale: 0 levamisole-inhibited, 1 vehicle-only enzyme. activation factor at 20 µM. 64,000 tested, under 10 active;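 active = activation factor of at least 2 at 20 µM, relative to controls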
A number is an active result.

For N/N=c1\sc2ccccc2n1-c1ccccc1 the results were PLAP activator inactive.
`Cc1cccc(N(CC(=O)NC2CCCC2)C(=O)CCCC(=O)Nc2ccccn2)c1` gave PLAP activator 2, Ec RNAP inh inactive and TNAP act DEA inactive.
For O=C(c1ccco1)c1cn[nH]c1-c1ccc(Cl)cc1O the results were PLAP activator 2.9, Ec RNAP inh inactive and TNAP act DEA inactive.
`CN(C)S(=O)(=O)c1ccc2c(c1)C(CC(=O)O)NC2=O` (configuration not stated) gave PLAP activator inactive, Ec RNAP inh inactive and TNAP act DEA inactive.
CC(=O)Nc1sc2c(c1C#N)CCCCC2 was read as Ec RNAP inh 21.8 and TNAP act DEA inactive.
`Cc1ccc(C)c(N(CC(=O)NC2CCCC2)C(=O)CCCC(=O)Nc2ccccn2)c1` gave PLAP activator inactive, Ec RNAP inh inactive and TNAP act DEA inactive.
`O=C(NCc1cn2ccsc2n1)c1cccc(C(F)(F)F)c1` gave PLAP activator inactive, Ec RNAP inh 22 and TNAP act DEA inactive.
For CCN(C(=O)CCc1nc(-c2ccc(OC)cc2)no1)c1cc(OC)ccc1OC the results were PLAP activator 2, Ec RNAP inh inactive and TNAP act DEA inactive.
Cc1ccccc1NC(=S)NNc1ncc(C(F)(F)F)cc1Cl was read as PLAP activator inactive.
Screening CN1CC(=O)NC1=NC(=O)C12CC3CC(CC(C3)C1)C2 returned PLAP activator 2.6, Ec RNAP inh inactive and TNAP act DEA inactive.
Screening Cc1nc2ncnn2c(N2CCN(c3cccc(C(F)(F)F)c3)CC2)c1C returned PLAP activator 2, Ec RNAP inh inactive and TNAP act DEA inactive.
Screening Nc1ncnc2nc(SCc3ccc(Cl)cc3Cl)[nH]c12 returned PLAP activator 2.3.
For Cc1cc(C)c2nc(N3CCC(C(=O)NCCCN4CCCCC4)CC3)sc2c1 the results were PLAP activator 2.
Screening CCc1cc2c(SCC(=O)c3cccs3)ncnc2s1 returned PLAP activator inactive, Ec RNAP inh 24 and TNAP act DEA inactive.
Screening Cc1ccccc1-c1nc(CN2CCC(C(=O)O)CC2)c(C)o1 returned PLAP activator inactive, Ec RNAP inh inactive and TNAP act DEA inactive.
COC(=O)c1sc2ccccc2c1-n1cccc1C(=O)C(=O)Nc1ccc(OC)cc1 was read as PLAP activator inactive.
`CC(C)OCCCNC(=O)CCSc1ccc(Cl)cc1` gave PLAP activator inactive.
For Cc1ccc2cc(CCNC(=O)CC(C)C)c(=O)[nH]c2c1 the results were Ec RNAP inh inactive and TNAP act DEA inactive.
`CCCCCCOC(=O)c1ccc(NC(=O)c2cc(OC)c(OC)c(OC)c2Br)cc1` gave PLAP activator 2.
`c1cnc2c(OCc3nc4ccccc4[nH]3)cccc2c1` gave PLAP activator 2.1, Ec RNAP inh inactive and TNAP act DEA inactive.
For Cc1ccc(CN2C(=O)CCC2C(=O)NCc2cccnc2)cc1 (configuration not stated) the results were PLAP activator inactive.
O=C(NCCN1CCc2ccccc2C1)Nc1ccc(F)cc1 was read as PLAP activator inactive, Ec RNAP inh inactive and TNAP act DEA inactive.
Screening N/C(=N\c1nc(CSc2ccc(Cl)cc2)cc(=O)[nH]1)Nc1cccc2ccccc12 returned PLAP activator inactive.
`Cc1cc(Cl)c(S(=O)(=O)N2CCSCC2)cc1OCC(=O)NC1CCCCC1` gave PLAP activator inactive.
`O=[N+]([O-])c1c(C(Cl)Cl)nn(-c2ccccc2)c1N1CCCC1` gave PLAP activator inactive.
`O=C(CSc1nnc(Cc2ccccc2)n1-c1ccccc1)NNC(=O)Cc1ccccc1` gave PLAP activator 2.5.
`C=CCc1c(C)nc(C)nc1N/N=C/c1ccc([N+](=O)[O-])cc1` gave PLAP activator inactive.
For COC(=O)c1ccc(CSc2nc3ccccc3c(=O)n2Cc2ccco2)o1 the results were PLAP activator inactive, Ec RNAP inh inactive and TNAP act DEA inactive.
`Cc1cc(F)ccc1S(=O)(=O)Nc1ccccc1C(=O)Nc1ccccc1N1CCOCC1` gave PLAP activator inactive.
Screening CC(NC(=O)/C(C#N)=C/c1cn[nH]c1-c1ccccc1)c1ccccc1 (configuration not stated) returned PLAP activator inactive.
Cc1ccccc1Cn1c(=O)c2c(nc3n2CCN3Cc2ccco2)n(C)c1=O was read as Ec RNAP inh inactive and TNAP act DEA inactive.
Screening CCn1c(SCC(=O)Nc2ccccc2C(=O)OC)nnc1-c1ccoc1C returned PLAP activator inactive, Ec RNAP inh inactive and TNAP act DEA inactive.
Screening Oc1c(C(c2ccccc2)N2CCc3ccccc3C2)sc2ncnn12 (configuration not stated) returned Ec RNAP inh inactive and TNAP act DEA inactive.
For CCC(=O)N1CCN(c2ccccc2NC(=O)COc2cc(C)ccc2C(C)C)CC1 the results were PLAP activator inactive, Ec RNAP inh inactive and TNAP act DEA inactive.
`CN(C)CC(C)(C)CNC(=O)c1cc(=O)c2ccccc2o1` gave PLAP activator inactive.
For Cc1ccc(-c2cc(-c3ccccc3[N+](=O)[O-])[nH]n2)c(O)c1 the results were PLAP activator 2.
`Cc1c(/C=N/NC(=O)c2sc3ccccc3c2Cl)cnn1C` gave PLAP activator inactive.
Cn1c(=O)[nH]c(=O)c2c1nc(N1CCN(c3cccc(Cl)c3)CC1)n2CCCc1ccccc1 was read as PLAP activator inactive, Ec RNAP inh inactive and TNAP act DEA inactive.
Screening COc1ccc(C2C(C(=O)OCC(=O)NC(C)(C)C)CCC(=O)N2c2ccc(C)cc2)cc1OC (configuration not stated) returned PLAP activator inactive.
Screening Cn1c(=O)[nH]c(=O)c2c1nc(N1CCNCC1)n2Cc1cccc2ccccc12 returned PLAP activator inactive, Ec RNAP inh inactive and TNAP act DEA inactive.
Screening CCOC(=O)c1cc2occc2n1CC(=O)Nc1ccc(OC)cc1OC returned PLAP activator inactive, Ec RNAP inh inactive and TNAP act DEA inactive.
CCNC(=S)NNC(=O)c1ccccc1OC(F)F was read as PLAP activator 2.9.
Screening COc1ccc(-c2noc(CCC(=O)N(C)c3cccc(C)c3)n2)cc1 returned PLAP activator inactive, Ec RNAP inh inactive and TNAP act DEA inactive.
For COc1cccc(CNC(=O)CSCc2cnn(-c3ccccc3)c2-n2cccc2)c1OC the results were PLAP activator 2.6.
CC1CCN(CCCNC(=O)Cc2c(C(=O)O)n(C)c3ccccc23)CC1 was read as Ec RNAP inh inactive and TNAP act DEA inactive.
For CC(=O)c1cccc(NC(=O)CN(C2CCCCC2)S(C)(=O)=O)c1 the results were PLAP activator inactive, Ec RNAP inh inactive and TNAP act DEA inactive.
Screening CCOC(=O)c1cc2c(=O)n(C)c3ccccc3c2s1 returned Ec RNAP inh inactive and TNAP act DEA inactive.
For CCc1[nH]nc2c1C1(CCN(C(=O)c3ccccc3)CC1)C(C#N)=C(N)O2 the results were PLAP activator inactive, Ec RNAP inh inactive and TNAP act DEA inactive.
Screening CSc1ccccc1NC(=O)CN(C1CCCCC1)S(C)(=O)=O returned PLAP activator 2.
For COc1cccc(C(=O)Nc2ccc(NC(=O)C(C)(C)C)cn2)c1 the results were PLAP activator inactive, Ec RNAP inh inactive and TNAP act DEA inactive.
CCOCCn1c(CN2CCN(CC)CC2)nc2c1c(=O)n(C)c(=O)n2C was read as Ec RNAP inh 21.6 and TNAP act DEA inactive.
Screening CN1C(=O)c2ccccc2Sc2ccc(NC(=O)NC3CC3)cc21 returned PLAP activator inactive, Ec RNAP inh inactive and TNAP act DEA inactive.
Screening CCOC(=O)N1CCC(NC(=O)c2ccc(CS(=O)(=O)c3ccccc3C)o2)CC1 returned PLAP activator inactive, Ec RNAP inh inactive and TNAP act DEA inactive.
